Compound activity deposited in PubChem by Milwaukee Institute for Drug Discovery.
HCV NS3h FP = hepatitis C NS3 helicase inhibition, primary screen. NS3h Cy5-dT15 DNA binding, fluorescence polarization. 1.6% of 16,000 active. AID 687043. inhibition, % at 100 µM;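 active = inhibition above the average over every tested compound plus 3 SD, cut at about 40% in these data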
Cy5 interf NS3h = Cy5 fluorescence interference, HCV helicase counter-screen | fluorescence interference ratio at 100 µM | Cy5-dT15 DNA with NS3h; actives lie on both sides; signal over control mean, under 1 quenches | 6% of 16,000 active | AID 720488;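 active = compound fluorescence over control fluorescence at most 0.8, a quencher, or at least a set upper limit, an enhancer; inactive = ratio between 0.8 and the set upper limit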
Starred values were filed as active, the others as inactive. Hits are enriched below; roughly 6.9% of the tested compounds scored in any of these assays.

SMILES | HCV NS3h FP | Cy5 interf NS3h
O=C(Nc1c(C(=O)N2CCN(Cc3ccccc3)CC2)cnn1-c1ccccc1)c1cccc(F)c1 | 7.2 | 1.25*
Cc1cc(NS(=O)(=O)c2ccc(Nc3nc(-c4ccncc4)cs3)cc2)no1 | 9.9 | 1.06
COc1cc(C(C2=C(O)CC(C)(C)CC2=O)C2C(=O)CC(C)(C)CC2=O)ccc1OC(C)=O (stereo not given) | 0.7 | 1.03
Cc1ccc(N2C(=O)NC(=O)/C(=C\c3ccc(OCc4cccc(C(=O)O)c4)cc3)C2=O)cc1 | 51.7* | 1.05
CC(=O)NC1=C(N(C)C)C(=O)c2ccccc2C1=O | -21.2 | 0.909
O=C(NC(=S)Nc1ccc(S(=O)(=O)Nc2nccs2)cc1)c1sc2ccccc2c1Cl | 25.8 | 0.918
O=C(c1cc(N2CCOCC2)c(F)cc1[N+](=O)[O-])N1CCOCC1 | 15.2 | 0.684*
O=C(c1cc(N2CCCCC2)c(F)cc1[N+](=O)[O-])N1CCCCC1 | -6.5 | 0.95
COc1cc(C(=O)NC(NC(=S)Nc2ccccc2C)C(Cl)(Cl)Cl)cc(OC)c1OC (stereo not given) | 8.2 | 0.901
COc1ccc(OC)c(NC(=O)CN(c2cc(Cl)cc(Cl)c2)S(C)(=O)=O)c1 | 15.9 | 0.984
CC(Oc1ccc(Cl)cc1Cl)C(=O)NCCN(C)C (stereo not given) | 4.0 | 0.715*
COc1ccc(CCNc2cc(N3CCN(C)CC3)ccc2[N+](=O)[O-])cc1OC | 46.2* | 0.98
O=[N+]([O-])c1ccc(C=Nc2ccc(Cl)c([N+](=O)[O-])c2)s1 | -3.4 | 0.947
Cc1cc(/C=C2\C(=O)NC(=S)N(c3ccccc3)C2=O)c(C)n1-c1ccccc1 | 0.4 | 1.06
O=C(/C=C/Nc1ccccc1NS(=O)(=O)c1ccccc1)c1ccc2c(c1)OCO2 | 17.0 | 1.05
O=C(Nc1ccc2nn(-c3ccccc3)nc2c1)c1cccc(F)c1 | -20.1 | 0.943
CN(C)CC#CC(O)(c1ccccc1)c1ccccc1 | -19.8 | 1.03
O=C(Cc1ccccc1[N+](=O)[O-])N1CCN(c2ccccc2)CC1 | 4.6 | 0.984
COc1cc(/C=C2\NC(=S)NC2=O)c([N+](=O)[O-])cc1OC | -19.9 | 0.506*
COc1ccc(N(CC(N)=O)S(C)(=O)=O)cc1 | -1.0 | 1.02
COc1ccccc1CN1CCN(S(C)(=O)=O)CC1 | 5.0 | 0.77*
Cc1ccc(-c2noc(COc3cccc(C)c3)n2)cc1 | 4.4 | 0.999
CC(C)(C)C1=NN(C(=O)c2ccc([N+](=O)[O-])cc2)C(O)(C(F)(F)F)C1 (stereo not given) | 15.0 | 0.672*
CS(=O)(=O)N(Cc1ccc(C(=O)NCCSc2ccccn2)cc1)c1ccccc1 | 17.9 | 1.06
Cc1ccc(N2C(=O)S/C(=C/c3ccc4c(c3)OCO4)C2=O)cc1 | 1.8 | 1.05
SMILES | HCV NS3h FP | Cy5 interf NS3h
O=C(Nc1ccccc1)Nc1nnc(SCc2ccc(F)cc2)s1 | 16.9 | 0.993
Cc1cccc(N2C(=O)NC(=O)/C(=C\c3ccc(OCc4cccc(C(=O)O)c4)cc3)C2=O)c1 | 15.7 | 1.28*
O=C(CSc1nc2ccccc2c(=O)n1-c1ccccc1)c1cc(Cl)sc1Cl | 11.1 | 1.03
CCOc1ccc(C(=O)Nc2ccccc2C(=O)O)cc1 | 3.1 | 1.1
O=C(COc1ccc2ccc(=O)oc2c1)c1ccc(-c2ccccc2)cc1 | 33.0 | 0.954
COCCN1C(=O)/C(=C\c2ccc(-c3cccc([N+](=O)[O-])c3)o2)SC1=S | 4.8 | 1.08
COP(=O)(OC)C(Nc1cccc(C(F)(F)F)c1)c1ccc(Cl)cc1 (stereo not given) | 9.1 | 0.899
Cn1cnc2cc(Nc3nnc(-c4ccc(Cl)cc4)c4ccccc34)ccc21 | 11.7 | 0.702*
CC(COc1ccccc1)NC(=O)c1nn2c(C(F)(F)F)cc(-c3ccccc3)nc2c1Br (stereo not given) | 9.6 | 0.63*
CCOC(=O)c1ccc(N2NC(=O)/C(=C/c3cccc(I)c3)C2=O)cc1 | 20.2 | 0.792*
O=C(O)c1cccc(N2C(=O)c3ccc(Br)cc3C2=O)c1 | 3.6 | 1.03
CCCC(C)NC(=O)c1ccc([N+](=O)[O-])cc1 (stereo not given) | 3.1 | 1.02
CC1CCCC(C)N1C(=O)c1nn2c(c1Cl)NC(c1ccc(Cl)cc1)CC2C(F)(F)F (stereo not given) | 2.8 | 0.952
Cc1cc(Br)ccc1N1C(=O)/C(=C/c2cc(C)n(C)c2C)C(=O)NC1=S | -11.9 | 1.2*
O=C(CSCc1ccccc1)Nc1ccccc1Br | -11.2 | 0.979
CCCNC(=O)c1cc(OC)c(OC)cc1[N+](=O)[O-] | 10.5 | 0.787*
COc1ccc(NS(=O)(=O)c2ccc(C)c([N+](=O)[O-])c2)cc1 | -6.1 | 1.02
C=CCN1C(=O)/C(=C2/C=Cc3cc(C)ccc3N2CC)SC1=S | 3.6 | 0.992
CCN1C(=O)/C(=C\c2cn(-c3ccccc3)nc2-c2ccc(OC)c([N+](=O)[O-])c2)SC1=S | 8.7 | 1.03
Cc1cc(Cl)ccc1OCC(=O)Nc1ccc(Cl)cn1 | 10.8 | 1.01
O=C1/C(=C/c2cccs2)SC(=S)N1CCC(=O)N1c2ccccc2Sc2ccc(Cl)cc21 | -0.6 | 1.01
COc1ccc(N2C(=O)C3C4c5ccccc5C(C)(c5ccccc54)C3C2=O)cc1 (stereo not given) | 6.4 | 1.04
CC(C1CC1)N(Cc1ccccc1)C(=O)Nc1cccc([N+](=O)[O-])c1 (stereo not given) | 6.8 | 0.609*
